# Source: PubChem BioAssay AID1159580 (chemical genetic matrix, 2015)
# Where “and” joins values, the source holds several entries; their conditions need not be identical. Identical values can stand only once. Hit rate of the full screen: of about 5,500 compounds, about 2,000 (36%) were called active. Inconclusive results (about 18%) are left out. Cut-off read from the data, not from the text of the source: active = normalized growth mostly below about 0.91 (no sharp cut-off); inconclusive = no clear call, values can overlap the other calls; inactive = mostly above about 0.92. The list shows a part of the results. A structure can be active in one record and inactive in another.
# Test: chemical genetic growth profiling, strain panel (AID 1159580);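 note: tested at 20 µM; growth read once vehicle control cultures reached saturation at 30 °C; 1 = growth at the plate median or of vehicle wells; lower values mean less growth of the strain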
# Details: growth OD
# [1] = S. cerevisiae deletion strains, locus YAL013W, strain DEP1, stronger effect = lower value
# [2] = S. cerevisiae deletion strains, locus YAL040C, strain CLN3, stronger effect = lower value
# [3] = S. cerevisiae deletion strains, locus YCL061C, strain MRC1 (second series), stronger effect = lower value
# [4] = S. cerevisiae deletion strains, locus YDR363W, strain ESC2, stronger effect = lower value
# [5] = S. cerevisiae deletion strains, locus YER002W, strain NOP16, stronger effect = lower value
# [6] = S. cerevisiae deletion strains, locus YJR075W, strain HOC1, stronger effect = lower value
# [7] = S. cerevisiae deletion strains, locus YNL153C, strain GIM3, stronger effect = lower value
# [8] = S. cerevisiae deletion strains, locus YNL175C, strain NOP13, stronger effect = lower value
# [9] = S. cerevisiae deletion strains, locus YNL197C, strain WHI3, stronger effect = lower value
# [10] = S. cerevisiae deletion strains, locus YNL224C, strain SQS1, stronger effect = lower value
# [11] = S. cerevisiae deletion strains, locus YOR083W, strain WHI5 (second series), stronger effect = lower value
# [12] = S. cerevisiae deletion strains, locus YPL055C, strain LGE1, stronger effect = lower value
# [13] = S. cerevisiae deletion strains, locus YDR150W, strain NUM1, stronger effect = lower value
# [14] = S. cerevisiae deletion strains, locus YPL241C, strain CIN2, stronger effect = lower value
# [15] = S. cerevisiae deletion strains, locus YBR229C, strain ROT2, stronger effect = lower value
# [16] = S. cerevisiae deletion strains, locus YCL061C, strain MRC1, stronger effect = lower value
# [17] = S. cerevisiae deletion strains, locus YDL101C, strain DUN1, stronger effect = lower value
# [18] = S. cerevisiae deletion strains, locus YDL134C, strain PPH21, stronger effect = lower value
# [19] = S. cerevisiae deletion strains, locus YEL061C, strain CIN8, stronger effect = lower value
# [20] = S. cerevisiae deletion strains, locus YGR078C, strain PAC10, stronger effect = lower value
# [21] = S. cerevisiae deletion strains, locus YHR030C, strain SLT2, stronger effect = lower value
# [22] = S. cerevisiae deletion strains, locus YHR087W, strain rtc3, stronger effect = lower value
# [23] = S. cerevisiae deletion strains, locus YLR039C, strain RIC1, stronger effect = lower value
# [24] = S. cerevisiae deletion strains, locus YLR058C, strain SHM2 (second series), stronger effect = lower value
# [25] = S. cerevisiae deletion strains, locus YLR085C, strain ARP6, stronger effect = lower value
# [26] = S. cerevisiae deletion strains, locus YLR262C, strain YPT6, stronger effect = lower value
# [27] = S. cerevisiae deletion strains, locus YML094W, strain GIM5, stronger effect = lower value
# [28] = S. cerevisiae deletion strains, locus YMR219W, strain ESC1, stronger effect = lower value
# [29] = S. cerevisiae deletion strains, locus YMR263W, strain SAP30, stronger effect = lower value
# [30] = S. cerevisiae deletion strains, locus YMR307W, strain GAS1, stronger effect = lower value
# [31] = S. cerevisiae deletion strains, locus YNL298W, strain CLA4 (second series), stronger effect = lower value
# [32] = S. cerevisiae deletion strains, locus YNL322C, strain KRE1, stronger effect = lower value
# [33] = S. cerevisiae deletion strains, locus YNR030W, strain Alg12, stronger effect = lower value
# [34] = S. cerevisiae deletion strains, locus YPR135W, strain CTF4, stronger effect = lower value
smiles,measurement,setting,value
CC(C)[C@@H](CO)Nc1nc(Nc2cccc(Cl)c2)c2ncn(C(C)C)c2n1,normalized growth,[1],1.01 (inactive)
same,normalized growth,[2],1.01 (inactive)
same,normalized growth,[3],1.01 (inactive)
same,normalized growth,[4],1.02 (inactive)
same,normalized growth,[5],1.04 (inactive)
same,normalized growth,[6],1.02 (inactive)
same,normalized growth,[7],0.894 (inactive)
same,normalized growth,[8],0.982 (inactive)
same,normalized growth,[9],0.994 (inactive)
same,normalized growth,[10],0.989 (inactive)
same,normalized growth,[11],0.913 (inactive)
same,normalized growth,[12],1.02 (inactive)
CN(C)c1cc2c(Nc3ccc4c(cnn4Cc4ccccc4)c3)ncnc2cn1,normalized growth,[1],0.994 (inactive)
same,normalized growth,[2],0.971 (inactive)
same,normalized growth,[3],1.01 (inactive)
same,normalized growth,[13],1.01 (inactive)
same,normalized growth,[4],0.998 (inactive)
same,normalized growth,[5],0.98 (inactive)
same,normalized growth,[6],1.01 (inactive)
same,normalized growth,"S. cerevisiae deletion strains, locus YNL128W, strain TEP1, stronger effect = lower value",1 (inactive)
same,normalized growth,[8],0.995 (inactive)
same,normalized growth,[9],1 (inactive)
same,normalized growth,[10],1.02 (inactive)
same,normalized growth,[11],0.954 (inactive)
same,normalized growth,[14],1 (inactive)
COc1cc2ncnc(Nc3cccc(Cl)c3)c2cc1OC,normalized growth,[1],0.962 (inactive) and 0.936 (inactive)
same,normalized growth,[2],1.03 (inactive)
same,normalized growth,[15],0.962 (inactive)
same,normalized growth,[3],0.987 (inactive)
same,normalized growth,[16],0.956 (inactive)
same,normalized growth,[17],0.985 (inactive)
same,normalized growth,[18],0.877 (active)
same,normalized growth,[13],0.915 (inactive) and 0.999 (inactive)
same,normalized growth,[4],0.968 (inactive)
same,normalized growth,[19],0.834 (active)
same,normalized growth,[5],0.976 (inactive)
same,normalized growth,[20],0.968 (inactive) and 0.958 (inactive)
same,normalized growth,"S. cerevisiae deletion strains, locus YGR229C, strain SMI1, stronger effect = lower value",0.97 (inactive)
same,normalized growth,[21],0.882 (inactive)
same,normalized growth,[22],0.95 (inactive)
same,normalized growth,[6],0.906 (inactive)
same,normalized growth,[23],1.03 (inactive)
same,normalized growth,[24],0.981 (inactive)
same,normalized growth,[25],0.46 (active)
same,normalized growth,[26],1.02 (inactive)
same,normalized growth,[27],0.828 (active)
same,normalized growth,[28],0.986 (inactive)
same,normalized growth,[29],0.91 (inactive)
same,normalized growth,[30],0.562 (active) and 0.979 (inactive)
same,normalized growth,[7],0.974 (inactive)
same,normalized growth,[8],0.954 (inactive)
same,normalized growth,[9],0.982 (inactive)
same,normalized growth,[10],0.965 (inactive)
same,normalized growth,[31],0.883 (inactive)
same,normalized growth,[32],0.99 (inactive)
same,normalized growth,[33],0.82 (active)
same,normalized growth,[11],0.89 (inactive)
same,normalized growth,[12],0.815 (inactive) and 0.967 (inactive)
same,normalized growth,[14],0.831 (active)
same,normalized growth,[34],0.533 (active)
same,normalized growth,"S. cerevisiae strains, strain wild type, stronger effect = lower value",0.926 (inactive)
COc1cc(C2Nc3cccc4cccc(c34)N2)cc(OC)c1OC,normalized growth,[1],0.962 (inactive)
same,normalized growth,[15],1.01 (inactive)
same,normalized growth,[16],1.02 (inactive)
same,normalized growth,[17],1.05 (inactive)
same,normalized growth,[18],0.985 (inactive)
same,normalized growth,[13],1.04 (inactive)
same,normalized growth,[19],0.925 (inactive)
same,normalized growth,[20],1.02 (inactive)
same,normalized growth,[21],0.729 (inactive)
same,normalized growth,[22],1.01 (inactive)
same,normalized growth,"S. cerevisiae deletion strains, locus YJL187C, strain SWE1, stronger effect = lower value",0.992 (inactive)
same,normalized growth,"S. cerevisiae deletion strains, locus YJR043C, strain POL32, stronger effect = lower value",1.01 (inactive)
same,normalized growth,[6],1.07 (inactive)
same,normalized growth,[23],0.751 (active)
same,normalized growth,[24],1 (inactive)
same,normalized growth,[25],0.881 (inactive)
same,normalized growth,[26],0.808 (active)
same,normalized growth,[27],0.883 (inactive)
same,normalized growth,[28],1 (inactive)
same,normalized growth,[29],0.996 (inactive)
same,normalized growth,[30],0.661 (active)
same,normalized growth,[7],1.02 (inactive)
same,normalized growth,[31],0.877 (inactive)
same,normalized growth,[32],1 (inactive)
same,normalized growth,[33],0.736 (active)
same,normalized growth,[12],0.945 (inactive)
same,normalized growth,[14],0.403 (active)
same,normalized growth,[34],0.952 (inactive)
